Drawing on PubChem BioAssay (NCATS), this text covers Potency for 27 molecules.

Inconclusive results are not listed. Entries that show only a call come without a potency. Calls of active or inactive are those of the source. Calls follow the shape of the dose curve; as a rule, active = well fitted cell-killing curve with a large enough effect; inconclusive = small, poorly fitted or top-dose-only effect, or effect the other way; inactive = no such curve, though single readings can be large or run the other way. Bridge positions count the residues as written; N and C are the ends. Square brackets hold non-standard residues; d marks the D form. Peptide text beside a SMILES is read from it. * marks the point of attachment. ξ: configuration not given here. Octanoyl(6-Me) = CCC(C)CCCCC(=O)*; ξThr(3R) = C[C@@H](O)C(N)C(=O)O; dDab = NCC[C@@H](N)C(=O)O; Dab = NCC[C@H](N)C(=O)O
Also: nearly all actives have a fitted effect of over 35% in size.
Potency is read from the fitted curve at half-maximal effect.

A short description of the first assay: Quantitative highthroughput screen to assess conditional lethalithy of SEM cells grown in Human Plasma-Like Medium with dialyzed fetal bovine serum (HPLM+ds) (AID 1963882). The note with it: SEM B-ALL cells in HPLM+ds, CellTiter-Glo viability, 48 h; series mostly up to 45.8 µM. Put shortly:
(§1)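 Each medium arm—HPLM with 10% dialyzed FBS, or RPMI1640 with 5 mM glucose and 10% untreated or dialyzed FBS—was screened against an 11-point, 3-fold compound titration for 48 h at 37 °C, with CellTiter-Glo luminescence as endpoint.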
For the molecule `CN(C)Cc1ccc(-c2nc3cccc4c3n2CCNC4=O)cc1`, the Potency result is “inactive”.
With `CC(C)(C)C(=O)OCOP(=O)(COCCn1cnc2c(N)ncnc21)OCOC(=O)C(C)(C)C`, the Potency was 469 nM (active).
For the molecule `CCS(=O)(=O)c1cccc(-c2cc(C(=O)NC3CCN(C)CC3)c(C)c3[nH]c4ncc(C)cc4c23)c1`, the Potency was 469 nM (active).
`COc1ccccc1OCCNCC(O)COc1cccc2[nH]c3ccccc3c12` (centres undefined): the Potency result is “inactive”.
Same read-out and setting: under `NCCc1ccc(O)c(O)c1` stands 18700 nM (active).
Take `Cc1ccccc1-n1c(Cn2nc(-c3cccc(O)c3)c3c(N)ncnc32)nc2cccc(C)c2c1=O`: the Potency entry was “inactive”.
As to `NC1CCC(N[C@@H]2C[C@H]2c2ccccc2)CC1` (some centres undefined), the Potency result was “inactive”.
For `C[C@@H](NC(=O)c1ncnc(N)c1Cl)c1ncc(C(=O)Nc2cc(C(F)(F)F)c(Cl)cn2)s1`, the Potency result is “inactive”.
Take `Clc1ccc2c(c1)C(N1CCNCC1)=Nc1ccccc1O2`: the Potency entry is “inactive”.
Still for that read-out and setting: as for `OCc1ccc(-c2ccc(-c3ccc(CO)s3)o2)s1`, the entry is “inactive”; as for `CN1CCC(=C2c3ccccc3CC(=O)c3sccc32)CC1`, “inactive”.

The next assay is described as follows: Quantitative highthroughput screen to assess conditional lethalithy of SEM cells grown in RPMI1640 with unreated serum (RPMI+s) (AID 1963883). Conditions: SEM B-ALL cells, CellTiter-Glo viability, 48 h; series mostly up to 45.8 µM. Put shortly:
as §1
As for `CC(C)C[C@@H](N)[C@H](O)C(=O)N[C@H](C(=O)N[C@H](C(=O)N[C@@H](CC(=O)O)C(=O)O)C(C)C)C(C)C`, the Potency result is “inactive”.
Take `CN1CCN(CCCN2c3ccccc3Sc3ccc(C(F)(F)F)cc32)CC1`: the Potency result is “inactive”.
Consider `Cc1c(C(=O)Nc2ccc(N3C[C@@H](C)O[C@@H](C)C3)nc2)cccc1-c1ccc(OC(F)(F)F)cc1`, for which the Potency was 1480 nM (active).
The same measure, in the same setting: under `CC(C)Oc1cc(Nc2nc(N[C@@H](C)c3ccc(F)cn3)ncc2Cl)[nH]n1` stands 526 nM (active).
`CC(C(=O)O)c1cccc(C(=O)c2ccccc2)c1` (centres undefined): the Potency result was “inactive”.
On the same count and under the same terms, under `O=C(O)C1CCCN(CCC=C(c2ccccc2)c2ccccc2)C1` (centres undefined) stands “inactive”; under `CCC(C)CCCCC(=O)N[C@@H](CCN)C(=O)NC(C(=O)N[C@H](CCN)C(=O)N[C@@H]1CCNC(=O)C([C@@H](C)O)NC(=O)[C@@H](CCN)NC(=O)[C@@H](CCN)NC(=O)[C@@H](CC(C)C)NC(=O)[C@H](Cc2ccccc2)NC(=O)[C@H](CCN)NC1=O)[C@@H](C)O` (stereo partly drawn) ({Octanoyl(6-Me)}-[Dab][ξThr(3R)][dDab][dDab][Dab]F[dL][dDab][dDab][ξThr(3R)]; lactam 4-C), “inactive”; under `Clc1ccc(C(Cn2ccnc2)OCc2c(Cl)cccc2Cl)c(Cl)c1` (centres undefined), “inactive”.
The same measure, in the same setting: as for `Cc1cc(CN2CCN(c3c(Br)cnc4nc(-c5ccc(N6CCN(C)CC6)cc5)[nH]c34)CC2)no1`, the figure is 743 nM (active); as for `COc1ccc2cc(-c3nc(-c4ccc(S(C)=O)cc4)[nH]c3-c3ccncc3)ccc2c1` (centres undefined), “inactive”; as for `CN(C)Cc1ccc(-c2nc3cccc4c3n2CCNC4=O)cc1`, “inactive”.
`CC(C)(C)C(=O)OCOP(=O)(COCCn1cnc2c(N)ncnc21)OCOC(=O)C(C)(C)C`: the Potency was 105 nM (active).
With `CCS(=O)(=O)c1cccc(-c2cc(C(=O)NC3CCN(C)CC3)c(C)c3[nH]c4ncc(C)cc4c23)c1`, the Potency is 296 nM (active).
As for `O=C(Nc1cccc(Cl)c1)Nc1ncc(CCNc2ncnc3ccsc23)s1`, the Potency was 209 nM (active).
Consider `COc1ccccc1OCCNCC(O)COc1cccc2[nH]c3ccccc3c12` (centres undefined), for which the Potency entry is “inactive”.
Take `Cc1ccccc1-n1c(Cn2nc(-c3cccc(O)c3)c3c(N)ncnc32)nc2cccc(C)c2c1=O`: the Potency entry is “inactive”.
As to `NC1CCC(N[C@@H]2C[C@H]2c2ccccc2)CC1` (some centres undefined), the Potency result was “inactive”.
For `C[C@@H](NC(=O)c1ncnc(N)c1Cl)c1ncc(C(=O)Nc2cc(C(F)(F)F)c(Cl)cn2)s1`, the Potency entry was “inactive”.
Same read-out and setting: under `C[C@H](CCC(=O)O)[C@H]1CCC2C3C[C@H](O)[C@@H]4C[C@H](O)CC[C@]4(C)C3CC[C@@]21C` (some centres undefined) stands “inactive”; under `COc1cc2nc(N3CCCN(C)CC3)nc(NC3CCN(Cc4ccccc4)CC3)c2cc1OC`, 11800 nM (active); under `OCc1ccc(-c2ccc(-c3ccc(CO)s3)o2)s1`, “inactive”.
On the same count and under the same terms, as for `CN1CCC(=C2c3ccccc3CC(=O)c3sccc32)CC1`, the entry is “inactive”.

A further assay can be described thus: Quantitative highthroughput screen to assess conditional lethalithy of SEM cells grown in RPMI1640 with dialyzed fetal bovine serum (RPMI+ds) (AID 1963884). The note with it: SEM B-ALL cells, RPMI+dialyzed FBS, CellTiter-Glo viability, 48 h; series mostly up to 45.8 µM. Put shortly:
as §1
Consider `O=C1N(c2ccccc2)c2ccccc2C1(Cc1ccncc1)Cc1ccncc1`, for which the Potency entry was “inactive”.
Same read-out and setting: under `CN1CCN(CCCN2c3ccccc3Sc3ccc(C(F)(F)F)cc32)CC1` stands “inactive”; under `Cc1c(C(=O)Nc2ccc(N3C[C@@H](C)O[C@@H](C)C3)nc2)cccc1-c1ccc(OC(F)(F)F)cc1`, 2350 nM (active); under `CC(C)Oc1cc(Nc2nc(N[C@@H](C)c3ccc(F)cn3)ncc2Cl)[nH]n1`, 332 nM (active).
For the molecule `Cc1ccn(-c2ccc(-c3ncco3)cc2)c(=O)c1-c1ccc2nc(N)ncc2c1`, the Potency is 1870 nM (active).
With `O=C(O)C1CCCN(CCC=C(c2ccccc2)c2ccccc2)C1` (centres undefined), the Potency entry is “inactive”.
Still for that read-out and setting: under `CCC(C)CCCCC(=O)N[C@@H](CCN)C(=O)NC(C(=O)N[C@H](CCN)C(=O)N[C@@H]1CCNC(=O)C([C@@H](C)O)NC(=O)[C@@H](CCN)NC(=O)[C@@H](CCN)NC(=O)[C@@H](CC(C)C)NC(=O)[C@H](Cc2ccccc2)NC(=O)[C@H](CCN)NC1=O)[C@@H](C)O` (stereo partly drawn) ({Octanoyl(6-Me)}-[Dab][ξThr(3R)][dDab][dDab][Dab]F[dL][dDab][dDab][ξThr(3R)]; lactam 4-C) stands “inactive”; under `Cc1cc(CN2CCN(c3c(Br)cnc4nc(-c5ccc(N6CCN(C)CC6)cc5)[nH]c34)CC2)no1`, 743 nM (active).
The same measure, in the same setting: as for `COc1c(N2CCNC(C)C2)c(F)cc2c(=O)c(C(=O)O)cn(C3CC3)c12` (centres undefined), the figure is 662 nM (active); as for `COc1ccc2cc(-c3nc(-c4ccc(S(C)=O)cc4)[nH]c3-c3ccncc3)ccc2c1` (centres undefined), “inactive”; as for `CN(C)Cc1ccc(-c2nc3cccc4c3n2CCNC4=O)cc1`, “inactive”.
Still for that read-out and setting: as for `CC(C)(C)C(=O)OCOP(=O)(COCCn1cnc2c(N)ncnc21)OCOC(=O)C(C)(C)C`, the figure is 105 nM (active).
For `O=C(Nc1cccc(Cl)c1)Nc1ncc(CCNc2ncnc3ccsc23)s1`, the Potency is 209 nM (active).
With `COc1ccccc1OCCNCC(O)COc1cccc2[nH]c3ccccc3c12` (centres undefined), the Potency result is “inactive”.
Regarding `NCCc1ccc(O)c(O)c1`, the Potency is 26400 nM (active).
Consider `Cc1ccccc1-n1c(Cn2nc(-c3cccc(O)c3)c3c(N)ncnc32)nc2cccc(C)c2c1=O`, for which the Potency entry is “inactive”.
For the molecule `NC1CCC(N[C@@H]2C[C@H]2c2ccccc2)CC1` (some centres undefined), the Potency entry was “inactive”.
Turning to `C[C@@H](NC(=O)c1ncnc(N)c1Cl)c1ncc(C(=O)Nc2cc(C(F)(F)F)c(Cl)cn2)s1`, the Potency result was “inactive”.
Still for that read-out and setting: as for `Clc1ccc2c(c1)C(N1CCNCC1)=Nc1ccccc1O2`, the entry is “inactive”; as for `OCc1ccc(-c2ccc(-c3ccc(CO)s3)o2)s1`, “inactive”.
On the same count and under the same terms, under `CN1CCC(=C2c3ccccc3CC(=O)c3sccc32)CC1` stands “inactive”.
